Data from PubChem BioAssay AID1578 (Sanford-Burnham Center for Chemical Genomics, 2009).
Hit rate of the full screen: of about 290,000 compounds, about 3,000 (1%) were called active. The entries come from a sample that favours actives as a whole. Unmarked numbers belong to inactive results. No stated cut-off is given here; in the data, active means inhibition mostly above about 36% (no sharp cut-off); inactive means mostly below about 34%.

Assay: inhibition of NOD1-driven NF-kB reporter – cell-based, luminescence, uHTS, primary screen (AID 1578);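 further: HEK-293T reporter cells stimulated with the NOD1 agonist gamma-tri-DAP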
Details: NOD1-driven NF-kB luciferase reporter cells, at 4 µM, stronger effect = higher value

SMILES	inhibition
O=C(O)/C(=C\c1ccccc1OC(F)F)Sc1nnc(-c2ccc(F)cc2)o1	32.5% (active)
Cc1ccc(Cn2nnc3c(=O)[nH]c(C4CCCN(S(=O)(=O)c5ccc(F)cc5)C4)nc32)cc1 (stereo not given)	-17.1%
C/C(=N/OCC(=O)NCCCCCCNC(=O)CO/N=C(/C)c1cccs1)c1cccs1	-2.7%
CCOC(=O)C1CCN(CC(O)COCc2cccs2)CC1 (stereo not given)	-28.2%
Cc1cc(-c2ccc(C)c(S(=O)(=O)NCc3ccc(OC(C)C)cc3)c2)on1	-14.2%
Cc1oc(-c2ccc3c(c2)OCCO3)cc1C(=O)O	89.2% (active)
COc1ccc2cnn(CCOc3ccccc3)c(=O)c2c1OC	-63%
COc1cccc(NC(=O)CSc2ccc3nnc(-c4ccncc4)n3n2)c1	10.7%
Cc1cc(C)c(S(=O)(=O)Nc2ccncc2)cc1C	-25.9%
Cc1ccccc1Cn1c(C)nc2ccc([N+](=O)[O-])cc2c1=O	-19.5%
C/C(=C\c1ccccc1)C(=O)Nc1cc(C)on1	-6.1%
Cc1ccsc1/C=N\NC(=O)Cn1nnc2ccccc21	-9.3%
O=C(N/N=C/c1ccccn1)c1ccc(N/N=C/c2ccccn2)cc1	-58.4%
O=C(NC1CCSc2ccccc21)c1cccc(Cl)c1 (stereo not given)	-18.6%
CCOc1ccc(/C=C/c2nc(C#N)c(NCCCOC)o2)cc1	-11.6%
CC(C)C1CC(c2ccccc2)(C(CN)CO)CCO1 (stereo not given)	-22.3%
CCOC(=O)c1cc2c(nc1N)CCCC2	1.3%
N#CC1(c2ccccc2)CCCN1C(=O)c1ccc(Br)cc1 (stereo not given)	-11.6%
CN(C)c1nc(C=C(C#N)C#N)c(Cl)n1-c1ccc(F)cc1	80.7% (active)
CCC(=O)N1CCc2cc(S(=O)(=O)NCCC(=O)N3CCN(c4ccccc4)CC3)ccc21	-26.5%

SMILES	inhibition
O=[N+]([O-])c1cc(/C=N\Nc2ccccn2)ccc1Cl	-18.5%
CCn1c(O)c(N=Nc2ccc3ccccc3n2)c2ccccc21	-7.9%
CC(C)n1c(CN(C)c2ccccc2)nc2ccccc21	-18.1%
COC(=O)C1(CC2CC(c3cccc(Br)c3)=NO2)CCN(C(=O)OC(C)(C)C)CC1 (stereo not given)	43.4% (active)
O=C1CCC(c2ccccc2)N1C(=O)c1cccnc1 (stereo not given)	-12.6%
COc1ccc(/C(C)=N/NC(=O)c2sccc2-n2cccc2)cc1	-58.2%
O=C(NCCNC(=O)c1ccco1)c1ccco1	5%
CC1(C)SC(=S)N(/N=C/c2ccccc2O)C1N(O)C(=O)Nc1ccccc1 (stereo not given)	-1.1%
CS(=O)(=O)N(CC(=O)NCCSCc1c(F)cccc1Cl)c1cccc([N+](=O)[O-])c1	-2.1%
CCN(CC)S(=O)(=O)c1ccc2oc(C(=O)NCCCN3CCOCC3)c(C)c2c1	-9.1%
CCN(CC)C(=O)Cn1cc(C(=O)C(=O)N(CC)C2CCCCC2)c2ccccc21	-4.6%
C#CC(=O)N(c1ccc(OC)cc1OC)C(C(=O)NC1CCCC1)c1cccs1 (stereo not given)	74.7% (active)
Cn1c(/C(C#N)=C(\O)c2ccc(Cl)s2)nc2ccccc21	11.7%
CN(Cc1ccccc1)C(=O)CCC(=O)N(C)Cc1ccccc1	-41.2%
NC(=O)CC(NC(=O)c1ccccc1)c1ccc(NCCOc2ccccc2)c([N+](=O)[O-])c1 (stereo not given)	1.2%
COC(=O)c1cc(N=Nc2sc(N)nc2C)cc(C(=O)OC)c1	-4.7%
CCOc1cc(C2C(C(=O)OC)=CN(Cc3ccc(Cl)cc3)C=C2C(=O)OC)ccc1O	-1.2%
O=C(CCN1C(=O)/C(=C\c2cccs2)SC1=S)Nc1ccccn1	-42%
Cc1nn(CCc2nn[nH]n2)c2nc(C(F)(F)F)cc(C(F)(F)F)c12	-7.9%
Cc1ccc(S(=O)(=O)N(C)c2cc(S(=O)(=O)N3CCOCC3)c(C)cc2C)cc1	-26.1%

SMILES	inhibition
Oc1c(N=Nc2ccccn2)ccc2ccccc12	96.4% (active)
Cc1[nH]nc(Nc2ccccc2)c1[N+](=O)[O-]	75.5% (active)
Cc1ccc(O)c(C(CC(=O)NCc2ccco2)c2ccccc2)c1 (stereo not given)	-21.1%
COC(=O)c1c(-c2ccccc2)csc1NC1=NS(=O)(=O)c2ccccc21	82.4% (active)
CC(C)(C)CC(=O)Nc1cc(S(=O)(=O)N2CCCCCC2)ccc1Cl	-3.6%
c1ccc(CCNc2ncnc3ccccc23)cc1	71.7% (active)
Cc1ccccc1NC(=O)CC1SCCNC1=O (stereo not given)	11.3%
CCCCNC(=O)CCn1c(=O)c2ccccc2n(CC(=O)N2CC(C)CC(C)C2)c1=O (stereo not given)	21.3%
O=C(Nc1sc2c(c1C(=O)O)CCC2)c1ccccc1	26.9%
COc1ccc(CN(C)c2nc(-c3cccnc3)nc3ccccc23)cc1OC	36.1%
CCOC(=O)C(=Cc1c[nH]c2ccc(S(=O)(=O)N(C)C)cc12)C(=O)OCC	43.9% (active)
CC(C)(C)c1ccc(OCc2ccc(C(=O)NN)o2)cc1	-4.2%
CCCCN1CN(S(=O)(=O)c2ccc(OC)cc2)c2nc3ccccc3nc21	-13.8%
Cc1ccc(OCC(=O)NNc2c3ccccc3nc3ccccc23)cc1	52.5%
CCOC(=O)CC1C(=O)NCCN1c1nc2c(C)cccn2c(=O)c1/C=C1\SC(=S)N(C(C)CC)C1=O (stereo not given)	35.4% (active)
CC(C)CC(=O)c1c[nH]c(C(=O)O)c1	-16.9%
COc1ccc(C(=O)NCc2nnc(SCC(=O)N3CCOCC3)o2)cc1	37.2% (active)
Brc1ccc(OCc2cn3ccccc3n2)cc1	-41.6%
Cc1ccc(S(=O)(=O)/N=C(\CN2CCOCC2)N2CCOCC2)cc1	0.6%
CCNC(=S)N1CCN(c2ccc([N+](=O)[O-])cc2)CC1	16%
